# What was measured:
# Assay in all cases: yeast three-hybrid, YBZ-1, SC-Leu-His + 0.5 mM 3-AT, 4 days
# Details in all cases: tags: N-Gal4 AD-HA kept; label: inside an RPR1-promoter hybrid RNA with tandem MS2 sites; ssRNA
# PUM1 PUF domain R1-RCL = PUM1 PUF domain R1-RCL (Homo sapiens, UniProt Q14671 828-1176, S863R;R864C;Q867L)
# How it was run: (§1)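 The interaction score is the log change in variant frequency from input to selection. Scores were computed in log2 with a pseudocount of 1 for absent variants, using Illumina sequencing of PCR-amplified repeat regions. The input came from four days on SC-Leu and the selection from four days on SC-Leu-His + 0.5 mM 3-AT. The cells were strain YBZ-1 (LexA–MS2 coat fusion, HIS3 reporter) co-expressing Pumilio-1 PUF domain libraries and matching RNA elements from a centromeric plasmid.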
# PUM1 PUF domain R5-NLL = PUM1 PUF domain R5-NLL (Homo sapiens, UniProt Q14671 828-1176, C1007N;R1008L;Q1011L)
# How it was run: as §1
# PUM1 PUF domain R3-VRI = PUM1 PUF domain R3-VRI (Homo sapiens, UniProt Q14671 828-1176, C935V;Q939I)
# How it was run: as §1
# PUM1 PUF domain R7-IMG = PUM1 PUF domain R7-IMG (Homo sapiens, UniProt Q14671 828-1176, S1079I;N1080M;E1083G)
# How it was run: as §1
# PUM1 PUF domain R1-KPC = PUM1 PUF domain R1-KPC (Homo sapiens, UniProt Q14671 828-1176, S863K;R864P;Q867C)
# How it was run: as §1
# PUM1 PUF domain R5-KTN = PUM1 PUF domain R5-KTN (Homo sapiens, UniProt Q14671 828-1176, C1007K;R1008T;Q1011N)
# How it was run: as §1
# PUM1 PUF domain R4-HNS = PUM1 PUF domain R4-HNS (Homo sapiens, UniProt Q14671 828-1176, N971H;H972N;Q975S)
# How it was run: as §1
# PUM1 PUF domain R4-RLF = PUM1 PUF domain R4-RLF (Homo sapiens, UniProt Q14671 828-1176, N971R;H972L;Q975F)
# How it was run: as §1
# PUM1 PUF domain R4-LHQ = PUM1 PUF domain R4-LHQ (Homo sapiens, UniProt Q14671 828-1176, N971L)
# How it was run: as §1
# PUM1 PUF domain R2-LWF = PUM1 PUF domain R2-LWF (Homo sapiens, UniProt Q14671 828-1176, N899L;Y900W;Q903F)
# How it was run: as §1
# PUM1 PUF domain R5-NLL, sequence (Q14671 828-1176 C1007N/R1008L/Q1011L): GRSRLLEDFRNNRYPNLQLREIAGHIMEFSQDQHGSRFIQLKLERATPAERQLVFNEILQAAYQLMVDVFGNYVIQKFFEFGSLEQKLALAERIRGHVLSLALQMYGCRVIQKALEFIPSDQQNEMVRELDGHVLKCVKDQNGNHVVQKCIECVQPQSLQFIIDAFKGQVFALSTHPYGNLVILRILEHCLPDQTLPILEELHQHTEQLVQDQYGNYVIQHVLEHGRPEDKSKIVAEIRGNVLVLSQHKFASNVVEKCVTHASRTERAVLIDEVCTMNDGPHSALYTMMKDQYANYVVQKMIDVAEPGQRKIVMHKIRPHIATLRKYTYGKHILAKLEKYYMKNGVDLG
# PUM1 PUF domain R7-IMG, sequence (Q14671 828-1176 S1079I/N1080M/E1083G): as the sequence (Q14671 828-1176 C1007N/R1008L/Q1011L) above, with N180C, L181R, L184Q, S252I, N253M, E256G counted along it
# PUM1 PUF domain R5-KTN, sequence (Q14671 828-1176 C1007K/R1008T/Q1011N): as the sequence (Q14671 828-1176 C1007N/R1008L/Q1011L) above, with N180K, L181T, L184N counted along it
sequence,measurement,setting,value
GGCUAGAACUAGUGGAUCCCCCGGCGCCCGGCGGCUCGAGCCCGGGUAAGUGUAAAUCGUCUGCAUGCCGCCGGGCGCCAUGCCUGCAGGUCGACUCUAGAAAACAUG,binding signal,PUM1 PUF domain R1-RCL,3.05 log2 enrichment (interaction score)
GGCUAGAACUAGUGGAUCCCCCGGCGCCCGGCGGCUCGAGCCCGGGUAAGUGUUAAUAGUCUGCAUGCCGCCGGGCGCCAUGCCUGCAGGUCGACUCUAGAAAACAUG,binding signal,PUM1 PUF domain R5-NLL,2.94 log2 enrichment (interaction score)
GGCUAGAACUAGUGGAUCCCCCGGCGCCCGGCGGCUCGAGCCCGGGUAAGUGUAAUUAGUCUGCAUGCCGCCGGGCGCCAUGCCUGCAGGUCGACUCUAGAAAACAUG,binding signal,PUM1 PUF domain R3-VRI,0.57 log2 enrichment (interaction score)
GGCUAGAACUAGUGGAUCCCCCGGCGCCCGGCGGCUCGAGCCCGGGUAAGUUUAAAUAGUCUGCAUGCCGCCGGGCGCCAUGCCUGCAGGUCGACUCUAGAAAACAUG,binding signal,PUM1 PUF domain R7-IMG,3.68 log2 enrichment (interaction score)
GGCUAGAACUAGUGGAUCCCCCGGCGCCCGGCGGCUCGAGCCCGGGUAAGUGUAAAUUGUCUGCAUGCCGCCGGGCGCCAUGCCUGCAGGUCGACUCUAGAAAACAUG,binding signal,PUM1 PUF domain R1-KPC,4.34 log2 enrichment (interaction score)
GGCUAGAACUAGUGGAUCCCCCGGCGCCCGGCGGCUCGAGCCCGGGUAAGUGUCAAUAGUCUGCAUGCCGCCGGGCGCCAUGCCUGCAGGUCGACUCUAGAAAACAUG,binding signal,PUM1 PUF domain R5-KTN,3.79 log2 enrichment (interaction score)
GGCUAGAACUAGUGGAUCCCCCGGCGCCCGGCGGCUCGAGCCCGGGUAAGUGUAAAUAGUCUGCAUGCCGCCGGGCGCCAUGCCUGCAGGUCGACUCUAGAAAACAUG,binding signal,PUM1 PUF domain R4-HNS,1.42 log2 enrichment (interaction score)
same,binding signal,PUM1 PUF domain R3-VRI,4.31 log2 enrichment (interaction score)
same,binding signal,PUM1 PUF domain R4-RLF,4.74 log2 enrichment (interaction score)
GGCUAGAACUAGUGGAUCCCCCGGCGCCCGGCGGCUCGAGCCCGGGUAAGUGUAUAUAGUCUGCAUGCCGCCGGGCGCCAUGCCUGCAGGUCGACUCUAGAAAACAUG,binding signal,PUM1 PUF domain R4-LHQ,6.92 log2 enrichment (interaction score)
same,binding signal,PUM1 PUF domain R4-HNS,4.08 log2 enrichment (interaction score)
GGCUAGAACUAGUGGAUCCCCCGGCGCCCGGCGGCUCGAGCCCGGGUAAGUGUAAAAAGUCUGCAUGCCGCCGGGCGCCAUGCCUGCAGGUCGACUCUAGAAAACAUG,binding signal,PUM1 PUF domain R2-LWF,6.96 log2 enrichment (interaction score)
GGCUAGAACUAGUGGAUCCCCCGGCGCCCGGCGGCUCGAGCCCGGGUAAGUGUAAACAGUCUGCAUGCCGCCGGGCGCCAUGCCUGCAGGUCGACUCUAGAAAACAUG,binding signal,PUM1 PUF domain R2-LWF,1.17 log2 enrichment (interaction score)

# From paper PMC8384837, “Expanding the binding specificity for RNA recognition by a PUF domain”
